Assay outcomes: PubChem BioAssay, National Center for Advancing Translational Sciences (NCATS)
DT40 TDP1 no CPT = qHTS for Inhibitors of human tyrosyl-DNA phosphodiesterase 1 (TDP1): qHTS in cells in absence of CPT; Potency, µM (doses to about 46.2 µM), for inactives: at the highest dose activity change, negative = growth inhibition, actives largely listed as inhibitors; DT40 Tdp1-/- hTDP1 cells, no CPT, ATP luminescence, 48 h; actives 15% (n = 420,000); AID 686978, 2013; further: potency means the concentration at half of the fitted maximal effect; nearly all actives have a fitted effect of over 55% in size
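Growth kinetics read by CellTiter-Glo luminescence after ≥48 hr at 37 °C. Cells: DT40 Tdp1-/- stably carrying human TDP1, 400 per well, compound exposure in the absence of CPT (DMSO vehicle).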
HT1080NT lethal = kills 2HG-producing HT-1080-NT fibrosarcoma cells; HT-1080-NT fibrosarcoma viability, CellTiter-Glo ATP luminescence, 48 h; Potency, µM (highest dose often 46.1 µM), for the others: at the top dose activity, negative = less viability, usual class: cytotoxic; actives 1.6% (n = 360,000); AID 686970;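 further: NT is the 2HG producing partner of a matched IDH1 knockdown line; potency means the concentration at half of the fitted maximal effect; 0% = DMSO-treated cells and -100% = media-only wells without cells; nearly all actives have a fitted effect of over 55% in size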
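HT-1080-NT; 750 cells/well; 5% FBS RPMI; 48 h compound, 37 degrees C; CellTiter-Glo luminescence; curve fitting and curve-class assignment.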
IL1B secr inh = inflammasome signaling inhibition, IL-1 beta readout; THP-1 LPS/ATP IL-1B secretion, AlphaLISA, 16 h; active compounds read low; activity change, % at 57.5 µM; actives 4.7% (n = 360,000); AID 743279; in the data active means activity change below about -50%; inconclusive means mostly about -30% to -49%
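Secreted IL-1B measured by AlphaLISA bead assay after 16 h compound exposure of THP-1 cells; compounds (final up to 57.5 uM) added 1 h before LPS (250 ng/mL) and ATP (1.25 mM) stimulation; lower signal means less secretion.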
HT1080 IDH1KD tx = kills HT-1080 cells with IDH1 knockdown; HT-1080 IDH1 knockdown viability, ATP luminescence, 48 h; Potency, µM (highest dose often 46.1 µM), without a hit: at the highest dose activity, negative = toxicity, actives largely listed as cytotoxic; actives 2% (n = 360,000); AID 686971;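 further: potency means the concentration at half of the fitted maximal effect; 0% = DMSO wells and -100% = cell-free medium wells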
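IDH1KD HT-1080 cells, 750/well, RPMI + 5% FBS; compound pinned after 2 h settling; 48 h, 37 °C; CellTiter-Glo luminescence; % activity normalised to DMSO and no-cell wells; curves fitted, classed by r2 and efficacy.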
DT40 TDP1 CPT = growth inhibition of DT40 Tdp1-/-;hTDP1 cells with camptothecin (screen for TDP1 inhibitors). chicken DT40 Tdp1-/-;hTDP1 cells + 20 nM CPT, ATP luminescence, 48 h. Potency, µM (series often up to 46.2 µM), for the others: top-dose activity change, negative = growth inhibition, usual class: inhibitors. actives 12% (n = 420,000); further: potency means the concentration at half of the fitted maximal effect; nearly all actives have a fitted effect of over 55% in size
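Chicken DT40 Tdp1-/- cells stably complemented with human TDP1 were seeded at 400 cells/well in medium containing 20 nM camptothecin, exposed to pin-transferred compounds, and grown at 37 °C for at least 48 hr. Viability was read as ATP luminescence.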
* hit, by the source's call; u = inconclusive; x = no result shown; ! = not active in a repeat; [ ] = remark or other dose. In the library only some 19% were active in any assay of this set; here they are far more common. Unless noted, the call rests on the fitted dose curve; in most records, active means well fitted curve in the direction sought with a large enough effect; inconclusive means small, poorly fitted or top-dose-only effect, or another doubt; inactive means no such curve, though single readings can be large; an effect the other way counts as inactive or inconclusive. Unless noted, on the % scale 0 is the no-effect control and ±100 the full control effect.

SMILES	DT40 TDP1 no CPT	HT1080NT lethal	IL1B secr inh	HT1080 IDH1KD tx	DT40 TDP1 CPT
COc1ccc2c(c1)c1c(c(=O)n(-c3ccc(OC)c(OC)c3)c(=O)n1Cc1ccc(F)cc1)n2C	-19%	x	x	x	-3%
O=C1c2ccccc2C(=O)c2c(Nc3ccc(CCO)cc3)ccc(O)c21	16µM*	-21%	u	-20%	u
COC(=O)C[C@H]1c2cc(F)ccc2S(=O)(=O)N1c1ccccc1	-15%	-2%	24	-1%	6%
CCOc1ccccc1NC(=O)Cc1noc2ccc(C)cc12	u	x	x	x	-12%
CC(=O)N(Cc1ccc2c(c1)OCO2)Cc1cc2ccc(C)cc2nc1-c1cccc(C)c1	0.46µM*	x	x	x	u
O=C(CSc1nc2c([nH]c3ccccc32)c(=O)n1-c1ccc(Cl)cc1)NC1CCCCC1	15µM*	x	x	x	10µM*
Cc1ccc(S(=O)(=O)Nc2ncccn2)cc1	1%	4%	18	0%	0%
CC1(C(=O)NCc2cccs2)Cc2c(-c3ccc4c(c3)OCO4)ccnc2O1 (stereo unspecified)	2.3µM*	u	40	u	1.3µM*
Cc1occc1C(=O)N/N=C/C1=C(N2CCOCC2)C(=C\c2ccc(Cl)cc2Cl)/CC1	7.3µM*	6%	-11	7%	u
O=C(C[C@H]1C/C=C\C[C@@H](Cc2ccc(F)cc2)C(=O)O[C@H](c2ccccc2)CNC1=O)N[C@@H](CO)Cc1ccccc1	u	-10%	21	10%	-22%
Cc1cnc(CNc2ncnc3ccc(-c4ccccc4C#N)cc23)cn1	-23%	x	x	x	-5%
CCc1cc2c(=O)c(-c3nc(C)cs3)coc2cc1OC(C)C(=O)NCCO (stereo unspecified)	u	18%	-11	15%	u
COc1ccc2[nH]c3c(c2c1)CCN1C(=O)C(CC(=O)NC/C=C(\C)CCC=C(C)C)C[C@H](C(=O)N(C(C)C)C(C)C)[C@@]31C (stereo partly specified)	18µM*	u	-64*	u	u
Cc1ccc(S(=O)(=O)NNC(=O)C2Cc3c(ccc4ccccc34)O2)cc1 (stereo unspecified)	23µM*	u	49	-23%	u
CCOC(=O)C1CCCN(C(=O)c2cccc(NC(=O)C(CC)CC)c2)C1 (stereo unspecified)	-20%	14%	-27	2%	10%
O=c1[nH]c(C2CCN(S(=O)(=O)c3ccc(C(F)(F)F)cc3)CC2)nc2c1nnn2Cc1ccccc1	u	-5%	-71*	0%	u
COC(=O)c1ccccc1NC(=O)c1cc2c(s1)-c1ccccc1OC2	u	x	x	x	16µM*
CCCCc1cc2ccccc2c(OCCN(C)C)n1	u	5%	-27	10%	9µM*!
CN(C(=O)c1cccc(NC(=O)Cc2cccc(NC(=O)C3CCN(C(=O)c4ccccc4)CC3)c2)c1)C1CC1	-27%	11%	-15	11%	-20%
CC(C)=CCC/C(C)=C/CNC(=O)CC1C[C@H](C(=O)N(C(C)C)C(C)C)[C@@]2(C)c3[nH]c4ccccc4c3CCN2C1=O (stereo partly specified)	23µM*	-1%	-17	-1%	16µM*
O=C(NC1CCCC1)C1C2C=CC(C2)C1C(=O)N1CCOCC1 (stereo unspecified)	25%	17%	-15	1%	2%
Cc1cc(C)cc(NC(=O)c2cccc(N3C(=O)C4C5C=CC(C5)C4C3=O)c2)c1 (stereo unspecified)	4%	4%	-11	-4%	-13%
CC(=O)Nc1ccc(-c2ccnc3c2CC(C(=O)NCc2ccco2)O3)cc1 (stereo unspecified)	0.0065µM*	u	40	u	0.18µM*
O=C1C2C3C=CC(C4CC34)C2C(=O)N1/N=C/c1ccc(-c2ccc([N+](=O)[O-])cc2)o1 (stereo unspecified)	u	-1%	0	-6%	u
COCC(C)NC(=O)c1cc2cccc([N+](=O)[O-])c2[nH]1 (stereo unspecified)	-2%	-14%	15	-23%	18%
SMILES	DT40 TDP1 no CPT	HT1080NT lethal	IL1B secr inh	HT1080 IDH1KD tx	DT40 TDP1 CPT
O=C(CCCN1C(=O)C(c2ccccc2)Oc2cccnc21)Nc1ccc(Br)cc1F (stereo unspecified)	21µM*	x	x	x	18µM*
CCCCN(C(=O)c1ccc(S(=O)(=O)N2CCCCC2)cc1)C1CCS(=O)(=O)C1 (stereo unspecified)	-23%	-13%	-1	-5%	u
CC1(C(=O)NCc2cccc(Cl)c2)Cc2c(-c3ccc4c(c3)OCO4)ccnc2O1 (stereo unspecified)	16µM*	u	36	u	26µM*
Cn1c(=O)cc(SCC(=O)NCc2ccc(F)cc2)c2ccc(Cl)cc21	3.3µM*	x	x	x	2.6µM*
COc1ccc(CCN=C(N)Nc2nc(C)cc(C)n2)cc1	7.3µM*	-28%	-20	-5%	7.3µM*
CCCCC/C=C\C/C=C\C/C=C\C/C=C\CCCC(=O)O[C@@H](CO)COCCCCCCCCCCCCCCCC	0%[4.12 µM]	x	x	x	3%[4.12 µM]
O=C(Nc1ccc(Cl)cc1)C1C2C=CC3(O2)C1C(=O)N(CCN1CCCCC1)C3C(=O)NC1CCCCC1 (stereo unspecified)	6%	-30%	u	-27%	12%
CC1CCC(NC(=O)CSc2nnc(-c3cccnc3)o2)CC1 (stereo unspecified)	-20%	0%	-1	-1%	-16%
CN(C)c1ccc(N2[C@@H](CC(=O)O)c3cc(C(F)(F)F)ccc3S2(=O)=O)cc1	u	-2%	10	2%	u
Cc1ccc([C@H]2C[C@@H](n3cc(COC(=O)c4ccccc4)nn3)[C@H](O)CN2C(=O)C2CCCCC2)cc1	21µM*	-12%	-24	-6%	u
O=C(Nc1ccc2c(c1)OCCO2)c1[nH]c(C(F)(F)F)nc1-c1ccccc1	u	u	41	u	u
CCc1ccccc1Oc1ccc(S(=O)(=O)N2CCN(C)CC2)cn1	u	6%	9	8%	u
CCOC(=O)N1CCN(C(=O)CN(c2ccc3c(c2)OCO3)S(C)(=O)=O)CC1	-7%	-6%	-17	-18%	5%
CCN(CC(=O)NCc1ccc(Cl)cc1)C(=O)c1cnc(Cl)c(Cl)c1	-12%	5%	x	0%	-20%
CC(=O)Nc1cccc(-c2ccnc3c2CC(C)(C(=O)Nc2cccc(OC(F)(F)F)c2)O3)c1 (stereo unspecified)	u	9.2µM*	13	u	u
NNC(=O)c1cc(-c2cccs2)nc2ccccc12	u	-8%	3	u	u
Cc1cc(SCC(=O)Nc2cccc(S(=O)(=O)NC3=NCCCCC3)c2)c(C)cc1Br	u	u	-64*	13µM*	15%
